Screen size: about 330,000 compounds; about 7,300 (2.2%) were called active. This is one part of a sample in which actives are shown more often than they occur. A number with no mark means an inactive call.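 Rule for the calls: active = inhibition of at least 40%; inactive = the rest.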

This experiment in a line: growth inhibitors of tim10-1 mutant yeast, primary screen, luminescence, uHTS (AID 463190).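 Note: mutant grown at 25 °C; 0% = DMSO wells with yeast and 100% = wells holding no yeast.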 The note with it: S. cerevisiae tim10-1 ts strain growth, BacTiter-Glo, 24 h; at 20 µM; stronger effect = higher value.
In general, inhibition refers to the relative decrease from the control value, in per cent. In the case of `CCc1nc(C)cn1S(=O)(=O)c1cc([N+](=O)[O-])ccc1Cl`, the inhibition is 53.6% (active). To `CCN(CC)C(=O)CSc1nnc(C2CCCCC2)o1` belongs 2.18%. To `CCOC(=O)CSc1nc2c(c(=O)n(C)c(=O)n2C)n1Cc1ccccc1F` belongs 10.3%; to `NC(=O)CC[C@@H]1NC(=O)[C@H](CO)NC(=O)c2cc([N+](=O)[O-])cc(I)c2NCC[C@@H](C(N)=O)NC1=O`, -26.8%; to `CN=c1scc(-c2cc(OC)ccc2OC)n1/N=C/c1c(C)[nH]c2ccccc12`, 46% (active). For `Cc1cc(C)cc(NC(=O)NC2CCCCCCC2)c1` the value was 14.5%; for `O=C(N/N=C/c1cccnc1)c1ccc(NC(=O)c2ccc(F)cc2)cc1`, -1.83%; for `COc1ccc(OC)c(S(=O)(=O)n2c([N+](=O)[O-])cnc2C)c1`, 13.3%. For the molecule `C#CCCCc1nc2ccccc2c(=O)n1N`, the inhibition was 6.38%. To `COc1ccc(C(=O)Nc2ccccc2C(=O)N/N=C/c2ccccc2OC)cc1` belongs 66.7% (active); to `CN(C)CCNc1ccc(-c2n[nH]c(=O)c3ccccc23)cc1[N+](=O)[O-]`, 1.37%; to `Cc1ccc(C(=O)CSc2ccccc2C(=O)O)cc1`, -0.398%. For `CCN(CC)Cc1csc2ccc(Br)cc12` the value was 7.29%. For `Cc1cccc(C(=O)N2CCc3c([nH]c4ccccc34)C2CC(C)C)n1` (stereo not drawn) the value was 10.6%.

Consider `CC(=O)NS(=O)(=O)c1ccc2c(c1)Cc1cc(S(=O)(=O)NC(C)=O)ccc1-2`, for which the inhibition is -1.53%.

In the case of `O=C(c1ccccn1)c1ncc(C(F)(F)F)cc1Cl`, the inhibition is 7.58%. Consider `COc1ccc(N(C)C(=O)C2CCN(S(=O)(=O)c3cccc4nsnc34)CC2)cc1`, for which the inhibition is 6.33%. Take `CN(C(=O)CC1C(=O)NCCN1Cc1ccc2ccccc2c1)C1CCOCC1` (stereo not drawn): the inhibition is 29.6%. To `COc1ccc2nc(Nc3nc4cc5c(cc4s3)OCCO5)sc2c1` belongs 47.7% (active); to `O=C(COC(=O)C1CCCCC1)Nc1ccc([N+](=O)[O-])cc1`, 13.8%; to `CCOc1cc2c(Cl)ncnc2c(OCC)c1OCC`, 19.3%. For `CCc1ccc(C(CNc2nc(C(F)(F)F)nc3ccccc23)N(C)C)cc1` (stereo not drawn) the value was 29.3%; for `COC(=O)c1ccccc1NS(=O)(=O)c1ccc2[nH]c(=O)[nH]c2c1`, 5.53%; for `COc1ccccc1CNS(=O)(=O)c1ccc2c(c1)NC(=O)CS2`, -7.01%. To `O=C(/C=C/c1ccccc1)c1ccccc1O` belongs 48.7% (active); to `ON=C1/C(=N\O)CC2(C/C1=N/O)OCCO2`, -13.1%. On to `Cn1c(C(=O)N2CCCC(C(=O)NCc3ccccc3)C2)cc2sccc21` (stereo not drawn), for which the inhibition was -2.21%. To `O=C(CNC(=O)c1ccccc1)Oc1ccc([N+](=O)[O-])cc1` belongs 3.17%. `O=S(=O)(c1ccc(Cl)cc1)c1nc(-c2ccco2)oc1N1CCCCC1`: the inhibition is 26.4%. For `COc1ccc(CNC(=O)C(C)NCc2ccccc2Cl)cc1` (stereo not drawn) the value was 21.6%; for `CCOC(=O)c1cn(CC)c2cc(F)c(F)cc2c1=O`, -8.23%. `C/C(=N\Nc1ccc([N+](=O)[O-])cc1)c1ccc(-n2nncc2C(C)(C)C)cc1`: the inhibition was -1.51%. For `N#C/C(=C\c1cccnc1)C(=O)Nc1ccc(SC(F)F)cc1` the value was 52.5% (active); for `CCOC(=O)C1CCCN(S(=O)(=O)c2ccc3c(c2)C(C)(C)C(=O)N3C)C1` (stereo not drawn), -10.8%; for `COCC1CCN(C(=O)C2CCC(=O)N(CC3CCCCC3)C2)CC1` (stereo not drawn), -9.11%. Consider `CCc1ccccc1NC1c2ccccc2C(=O)N1c1cccnc1` (stereo not drawn), for which the inhibition is 36.7%. As to `CCOC(=O)c1cccc(NC(=O)CCOc2ccccc2)c1`, the inhibition was 12.6%. Take `CC(C)NS(=O)(=O)c1ccc(OCC(=O)NC2CCCCCC2)cc1`: the inhibition was 4.48%. In the case of `CCCCn1c(=S)[nH]c2ccccc2c1=O`, the inhibition is 30.4%. Regarding `O=C(CSC(=S)N1CCCCC1)c1c(F)cccc1F`, the inhibition is 9.67%. To `COc1cc(Cl)ccc1OCc1cc(C(=O)N(C)CCc2c(C)n[nH]c2C)no1` belongs 7.82%; to `O=C(O)c1n[nH]nc1-c1ccccc1`, -4.76%. For `O=C(CN1CCN(c2ccc(F)cc2)CC1)Nc1ccccc1` the value was 11.6%; for `CC1CCc2c(sc3nc4n(c(=O)c23)CCS4)C1` (stereo not drawn), 40.6% (active). For `O=C(NNC(=S)NC(=O)c1cn(-c2ccccc2)nc1-c1ccccc1)c1ccncc1` the value was 13.6%. Take `COC(=O)CCc1sc(Nc2ccc(Br)cc2)nc1-c1ccc(OC)cc1`: the inhibition was 46.4% (active). As to `CCc1ccc(S(=O)(=O)Nc2ccc(C)c(NS(C)(=O)=O)c2)cc1`, the inhibition was -0.664%. To `COc1cccc(C(=O)Oc2cc(C)[nH]c(=O)c2[N+](=O)[O-])c1` belongs -4.85%.

As to `O=c1oc(-c2ccccc2NS(=O)(=O)c2ccc(Cl)cc2)nc2ccccc12`, the inhibition is 39.6%. For `ONC(=Nc1ccc(Cl)cc1)c1ccccc1Cl` the value was 42.6% (active). With `COc1ccc(NC(=O)C(CC(C)C)NC(=O)C2CCC(C)CC2)cc1` (stereo not drawn), the inhibition was 23.1%. For `Cc1cc(N)n2nc(-c3ccc(C(C)(C)C)cc3)cc2n1` the value was 57% (active); for `CC(=NNC(=O)c1ccc2nc[nH]c2c1)c1ccc(Br)cc1`, 9.94%. For `Cc1ccccc1-c1ccc(Nc2ccc(C(=O)N3CCOCC3)cc2)nn1` the value was 3.37%.

As to `COc1ccc(NC(=O)COC(=O)CNC(=O)C2CCCCC2)cc1`, the inhibition is 4.06%. With `O=C(NCC1CCCO1)c1cc2c(s1)CCCC2` (stereo not drawn), the inhibition was -4.36%.

For `CS(=O)(=O)N(Cc1ccccc1)c1ccc(C(=O)NN=C2CCCCCC2)cc1`, the inhibition was 17.2%. For `CC(=O)c1ccccc1OCc1ccc(C(=O)c2ccccc2)cc1` the value was 9.55%; for `O=C(Oc1ccc([N+](=O)[O-])cc1)c1ccc(Cl)c(S(=O)(=O)N2CCCCC2)c1`, 38.7%; for `CCOC(=O)Cc1csc(SCC(=O)NC(C)C23CC4CC(CC(C4)C2)C3)n1` (stereo not drawn), 43.5% (active).

Turning to `O=C(Nc1cccc(Cl)c1)c1cncn1-c1ccc(F)cc1`, the inhibition was 41.7% (active). For `Cc1ccc(S(=O)(=O)N(CC(O)CN2CCCCC2)c2cccc([N+](=O)[O-])c2)cc1` (stereo not drawn) the value was -38.7%. On to `COC(=O)Cc1ccc(NC(=S)NCc2ccccc2)cc1`, for which the inhibition is 21.8%. As for `Cc1cc(Br)ccc1SCC(=O)OCC(=O)NCc1ccc2c(c1)OCO2`, the inhibition is 28%.

Take `CCOC(=O)CC(NC(=O)C1c2ccccc2Oc2ccccc21)c1ccc(C)cc1` (stereo not drawn): the inhibition is 5.58%. To `Cc1ccc2c(c1)C1CN(C)CCC1N2C(=S)Nc1ccc(OC(F)F)cc1` (stereo not drawn) belongs 3.44%; to `Cc1nonc1C(=O)N/N=C/c1ccc(O)cc1`, 51.4% (active); to `CCOc1ccc2ccccc2c1/C=N/NC(=O)c1c(C)cc(C)[nH]c1=O`, 2.15%. For `CCC(C)(C)n1nnnc1C(c1cccs1)N1CCN(c2nc3ccccc3s2)CC1` (stereo not drawn) the value was 36.1%; for `Cc1cccc(NC(=S)Nc2ccc(Cl)c(Cl)c2)c1`, 49.9% (active). Consider `CN(NC(=O)c1ccccc1F)c1nc(C(F)(F)F)nc2ccccc12`, for which the inhibition is 6.21%. Take `COC(=O)c1cccc(N(C(=O)c2ccco2)C(C(=O)NC2CCCC2)c2ccco2)c1` (stereo not drawn): the inhibition was 3.43%. With `Cc1ccc(-c2cc(C(=O)N3CCc4ccccc4C3)no2)cc1`, the inhibition was 18.4%. Turning to `CC(C)c1nc(SCC(=O)Nc2cccc(C(=O)O)c2)c2c3c(sc2n1)CCCC3`, the inhibition is 10.1%. To `Cc1onc(-c2ccccc2)c1C(=O)NNC(=S)NC(=O)c1ccc(F)cc1` belongs 29.6%. With `Cn1cccc1C(C#N)c1ccccc1C#N` (stereo not drawn), the inhibition is 10.1%.

Regarding `Cc1ccccc1NC(=S)NC(=O)Cc1ccc(Cl)cc1`, the inhibition was 22.6%. `COc1ccc(Nc2cc(=O)n(-c3ccccc3)c3c2c(=O)n(C)c(=O)n3C)cc1`: the inhibition was 14.6%. Turning to `COc1ccc(-c2cc(C(=O)Nc3ccccc3O)c3ccccc3n2)cc1`, the inhibition is 11.2%. To `COC(=O)N/N=C/c1ccc(/C=N/NC(=O)OC)cc1` belongs 7.21%. Take `O=C(/C=C/c1cccs1)c1cc(Cl)ccc1OC(=O)N1CCOCC1`: the inhibition was 50.2% (active). On to `c1ccc(Cc2ccc(OCCn3ccnc3)cc2)cc1`, for which the inhibition is -1.87%. To `O=C(O)c1ccccc1CSc1nc2ccccc2s1` belongs 2.18%; to `COc1cccc(C(=O)Nc2cc3c(cc2Br)OCCCO3)c1`, 40.7% (active); to `COC(=O)C(NS(=O)(=O)c1ccc(F)cc1)c1ccccc1` (stereo not drawn), 13.7%. With `Cc1ccc(COC(=O)CN2C(=O)NC3(CCCC3)C2=O)cc1`, the inhibition was 23.6%. For `Cc1cc(C)n(-c2nc(SCC(=O)N3CCCC3)c3c4c(sc3n2)CCCC4)n1` the value was 52.2% (active); for `O=C(O)c1cccnc1NC1CCCC1`, -10.6%. To `COc1ccc(NC(=O)CN(C)C(=O)c2n[nH]c3ccccc23)cc1` belongs 9.05%. As for `CC(c1ccco1)N(C(=O)Nc1ccccc1)C1CCCCC1` (stereo not drawn), the inhibition was 48.1% (active). To `COc1ccc(C(=O)NC(=S)N2CCNC(=O)C2CC(=O)OC(C)C)cc1` (stereo not drawn) belongs -10.3%; to `Cc1cc(C)c2c(n1)sc1c(=O)n(-c3ccccc3)c(=O)[nH]c12`, 4.48%. Consider `S=c1nc(C23CC4CC(CC(C4)C2)C3)nc2sccn12`, for which the inhibition is -12.4%.

Source of the values: PubChem BioAssay AID463190 (Sanford-Burnham Center for Chemical Genomics, 2010).
